Screening data (PubChem)
Rows were chosen to be rich in hits. Some 3.2% of all compounds tested hit in one or more screens of this group.
GSIS activator = GLuc luminescence reporter in INS-1E cells, primary screen for activators of glucose-dependent secretion of insulin; activation, % at 16.6 µM; 370,000 compounds, 0.61% hits; INS-1E GLuc reporter insulin secretion, 2-3 h;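 active = lowest replicate activation of at least 40%, so every replicate reaches that level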;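 note: 0% = median of neutral control wells and 100% = median of IBMX positive control wells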
ERAP1 inh = ERAP1 (human) enzyme inhibition. Q9NZ08. recombinant ERAP1, Leu-AMC fluorescence, 60 min. inhibition, % at 10.7 µM. 340,000 compounds, 0.15% hits. AID 652197;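 active = mean replicate inhibition of at least 30%, or all replicates individually reaching that 30% level; inactive = mean below 30% and not every replicate reaching it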;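 note: 0% = neutral control wells and 100% = L-leucinethiol positive control wells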
DENV2 CPE = inhibitors of DENV2 cytopathic effect. DENV2-infected cells, cytopathic effect rescue, plate reader. CPE inhibition, % at 9.99 µM. 350,000 compounds, 1.7% hits. AID 651640; in the data active = CPE inhibition above about 20%, passing the limit was not always enough; inconclusive = no clear call, values can overlap the other calls; tested in BHK-21 cells;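 note: 0% = median of neutral control wells and 100% = median of positive control wells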
rRNA inh HTS = inhibitors of bacterial rRNA selective over humanized ribosomes | AID 720706 | E. coli WT GFP vs humanized-ribosome RFP mutants, fluorescence, 24 h; active compounds read low; DMSO median 0, no signal -100 | GFP signal change (wild-type ribosome), % (concentration not given with the values) | 350,000 compounds, 1.6% hits;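 active = significant combined selectivity score with lowered wild-type GFP, culture density cut under 30%, mutant RFP and density less affected; inactive = any of these conditions unmet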
CaV13 FRET inh = Primary screen for inhibitors of IQ motif and Ca2+-dependent inactivation inhibitor domain binding in CACNA1D, Förster resonance energy transfer in living cells, …. AID 743397. HEK cells, CFP/YFP FRET ICDI-IQ, plate reader, 10 min; percent FRET-ratio fall versus neutral wells. 340,000 compounds, 0.098% hits. inhibition, % at 12.3 µM;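 active = mean replicate inhibition of at least 30% and at least 1% of replicates passing that level; inconclusive = only one of the two criteria is met; inactive = neither criterion is met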;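 note: 0% = median of the neutral control wells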
PGC1a acetyl inh = modulators of PGC1a acetylation. 350,000 compounds, 0.17% hits. AID 651687. U2OS PGC1a acetylation, AlphaScreen anti-acetyl-lysine; with virally co-expressed GCN5 acetyltransferase. inhibition, % at 15.6 µM;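 active = every replicate shows inhibition of at least 40%; inconclusive = mean inhibition at least 40% but some replicate below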;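 note: 0% = neutral control wells and 100% = positive control wells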
Numbers without * were called inactive; ? = inconclusive; nt = no result shown; + = active, no number; ! = a repeat was not active.

SMILES	GSIS activator	ERAP1 inh	DENV2 CPE	rRNA inh HTS	CaV13 FRET inh	PGC1a acetyl inh
C[C@H](CO)N1C[C@H](C)[C@H](CN(C)C(=O)Nc2ccccc2)Oc2ncc(C#CCN(C)C)cc2C1=O	-15	0	16	1	nt	8
O=C(C[C@H]1C=C[C@@H](NC(=O)CCN2CCCCC2)[C@H](CO)O1)Nc1ccccc1	13	1	15	1	nt	-3
CCc1nnc(NC(=O)CN2C(=O)NC3(CCCC3)C2=O)s1	7	39*	-1	10	-3	nt
C[C@@H]1CN([C@H](C)CO)C(=O)c2cc(NC(=O)CCC(F)(F)F)ccc2O[C@@H](C)CCCCO[C@H]1CN(C)C(=O)Nc1cccc2ccccc12	-7	nt	-14	-2	nt	-45
O=C(C1CC1)N1CC[C@H]2[C@H](CO)Nc3ccc(-c4cccc(F)c4)cc3[C@H]21	-14	1	32*	-6	nt	2
CCN(Cc1ccncc1)C(=O)c1ccco1	7	2	25*	17	nt	-4
C[C@@H]1CCCCO[C@H](CN(C)C(=O)CCC(F)(F)F)[C@H](C)CN([C@@H](C)CO)C(=O)c2cc(NS(=O)(=O)c3ccccc3)ccc2O1	-20	5	-9	-5	nt	-3
C[C@H]1CN([C@@H](C)CO)C(=O)Cc2cc(NS(C)(=O)=O)ccc2O[C@H]1CN(C)S(=O)(=O)c1ccc(F)cc1	6	5	23*	0	nt	4
CO[C@@H](CN(C)C(=O)c1cc(Cl)cc(Cl)c1)[C@@H](C)CN(C(=O)Nc1ccc(F)cc1)[C@H](C)CO	-4	1	19	-2	nt	3
Cc1cc(F)ccc1C(O)c1ncc(-c2ccccc2C(F)(F)F)[nH]1 (stereo unspecified)	-6	6	60*	4	-10	nt
COc1ccc(S(=O)(=O)Nc2ccc3c(c2)C(=O)N([C@@H](C)CO)C[C@@H](C)[C@H](CN(C)S(=O)(=O)c2ccc(Cl)cc2)O3)cc1	-11	nt	85*	-5	nt	-12
CC(C)NC(=O)N(C)C[C@@H]1Oc2ccc(NC(=O)Cc3cn(C)c4ccccc34)cc2C(=O)N([C@H](C)CO)C[C@H]1C	9	-3	52*	0	nt	3
O=C(CSc1nc2c(oc3ccccc32)c(=O)n1CC1CCCO1)NCc1ccccc1 (stereo unspecified)	-22	-3	72*	9	-6	-1
CSc1ccccc1NC(=O)CN(C)CC(=O)c1c(C)[nH]c2ccccc12	-9	1	2	-21*	-2	15
O=C(COC(=O)c1cc(=O)[nH]c2ccccc12)Nc1cccc(S(=O)(=O)N2CCOCC2)c1	-16	nt	1	-17*	-14	-5
Cc1ccccc1S(=O)(=O)N1CC(=O)N2[C@H](CO)[C@H](c3ccc(C#CCC4CCCC4)cc3)[C@@H]2C1	-19	-1	?	4	nt	-6
O=C(Nc1ccccc1F)N1CC(=O)N2[C@@H](CO)[C@H](c3ccc(C#Cc4ccc(F)cc4)cc3)[C@@H]2C1	-22	1	-2	-5	nt	13
C=CCc1ccccc1Oc1cc(F)nc(N)n1	4	-4	-5	-17	-19	-2
O=C(Nc1nnc(C2=COCCO2)o1)c1ccc(S(=O)(=O)N2CCCC2)cc1	11	21	-5	-5	-5	nt
O=C(/C=C/c1ccco1)Nc1sc2c(c1C(=O)O)CCC2	15	7	-6	-24*	-6	4
NCC[C@@H]1CC[C@H](NC(=O)C2CC2)[C@H](CO)O1	3	0	6	0	nt	nt
O=C(Nc1ccc(Br)cc1)c1cc2ccccn2n1	54*	-1	0	13	12	-8
C[C@@H]1CN([C@@H](C)CO)C(=O)Cc2cc(NS(C)(=O)=O)ccc2O[C@@H]1CN(C)C(=O)Nc1ccc2c(c1)OCO2	13	nt	-4	5	nt	-2
Cc1cc(N2CCOCC2)n2nc(C)c(-c3ccc(Cl)cc3)c2n1	10	4	-1	15	-4	1
CN1[C@@H]2c3ccc(C4=CCCC4)c(=O)n3C[C@H]1[C@H](CO)[C@H]2C(=O)N1CCCCC1	4	1	-16	1	nt	nt
SMILES	GSIS activator	ERAP1 inh	DENV2 CPE	rRNA inh HTS	CaV13 FRET inh	PGC1a acetyl inh
COc1ccc2c3c([nH]c2c1)[C@@H](CO)N(C(=O)c1ccc(F)cc1)CC31CCN(C)CC1	0	nt	nt	1	nt	nt
CCOc1nc(-c2ccccc2O)nc2ccccc12	17	0	2	5	-7	nt
COc1cc(C(=O)O)ccc1OCc1ccccc1	55*	2	-8	3	-3	nt
COc1ccc(S(=O)(=O)Nc2ccc3c(c2)C(=O)N([C@@H](C)CO)C[C@@H](C)[C@@H](CN(C)C(=O)Nc2ccc(F)cc2)O3)cc1	0	0	-5	3	nt	-1
Cc1ccc(N(C(=O)c2nsc(Cl)c2Cl)C(C(=O)NC2CCCC2)c2ccc(O)cc2)cc1C (stereo unspecified)	-13	0	84*	-5	-5	nt
COc1ccc(-c2nnn(Cc3nc(N)nc(N4CCOCC4)n3)n2)cc1OC	96*	nt	nt	nt	-5	-6
Cc1nn(C(=O)c2cccc([N+](=O)[O-])c2)c(C)c1Br	3	-1	7	11	-2	2
CCOC(=O)C[n+]1ccc2c([nH]c3ccccc32)c1C	-4	51*	2	7	-5	6
COc1cccc(C(O)c2nc(-c3cc(F)cc(F)c3)cs2)c1 (stereo unspecified)	-16	8	30*	-34	-4	nt
CCCNC(=O)C[C@H]1CC[C@H]2[C@@H](COC[C@H](O)CN2C(=O)Nc2ccccc2OC)O1	8	1	21*	4	nt	16
CC1(C)Cc2c(c(-c3ccco3)nc3n[nH]c(N)c23)CO1	56*	nt	nt	nt	-5	12
C[C@@H]1CN([C@H](C)CO)C(=O)c2cccc(NC(=O)C3CC3)c2O[C@@H]1CN(C)C(=O)Nc1ccc(F)cc1	-5	-3	12	0	nt	7
O=C(COC(=O)c1ccc(Cl)nc1)Nc1ccc(Cl)cc1	-7	-1	-5	0	-6	4
CNC[C@H]1Oc2ccc(NC(=O)Cc3cn(C)c4ccccc34)cc2C(=O)N([C@@H](C)CO)C[C@H]1C	7	4	3	6	nt	15
OCCCNc1nc(-c2ccc(Cl)cc2)nc2ccccc12	58*	1	-4	-41	-4	nt
C[n+]1cccc(C(=O)N/N=C/c2ccc3c(c2)OCO3)c1	4	46*	1	7	-2	2
C[C@@H]1CN([C@H](C)CO)C(=O)Cc2cc(NS(=O)(=O)c3cccs3)ccc2O[C@@H]1CN(C)S(C)(=O)=O	17	-1	-5	2	nt	11
CCOC(=O)C1CCN(C2=C(NS(=O)(=O)c3ccc(Br)cc3)C(=O)c3ccccc3C2=O)CC1	5	3	18	-38*	-5	nt
